# Source: PubChem BioAssay (NCATS)
# Records with an inconclusive call do not appear. A call without a number means that no potency is given here. Unmarked numbers belong to inactive results. Calls of active or inactive are those of the source. Unless noted, the call rests on the fitted dose curve; in most records, active means well fitted curve in the direction sought with a large enough effect; inconclusive means small, poorly fitted or top-dose-only effect, or another doubt; inactive means no such curve, though single readings can be large; an effect the other way counts as inactive or inconclusive.
# Experiments:
# [1] = qHTS for Inhibitors of Plasmodium falciparum (DD2) proliferation (AID 504314);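 further: parasite DNA measured by SYBR Green fluorescence after red cell lysis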
# Method in brief: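 P. falciparum Dd2 is grown in erythrocytes with test compound for 72 h at 37C under 5% CO2. Growth is scored by SYBR Green I fluorescence after detergent lysis, relative to artemisinin (0.29 uM) and DMSO controls.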
# [2] = qHTS for Inhibitors of Plasmodium falciparum (CP250) proliferation (AID 504320); further: potency means the concentration at half of the fitted maximal effect
# Method in brief: (§1)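 Parasite growth measured as SYBR Green DNA fluorescence (ex 485, em 535 nm) after overnight lysis following 72 h culture at 37 °C, 0.3% parasitemia, 2.5% hematocrit. Values normalized against DMSO and 0.29 uM artemisinin controls, with plate-stack correction.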
# [3] = biological target: Atrial natriuretic peptide receptor 1 (Homo sapiens) (UniProt P16066); experiment: Natriuretic polypeptide receptor (hNpr1) antagonism - Pilot CMLD screen (AID 1347052; calls by dose curve;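 further: HEK293 cells with hNpr1 stimulated by hNppA peptide at 0.1 nM; cGMP level read as GloSensor luciferase luminescence after agonist stimulation; series mostly up to about 9.2 µM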)
# Chain of Atrial natriuretic peptide receptor 1 (Homo sapiens) (P16066 whole entry, looked up): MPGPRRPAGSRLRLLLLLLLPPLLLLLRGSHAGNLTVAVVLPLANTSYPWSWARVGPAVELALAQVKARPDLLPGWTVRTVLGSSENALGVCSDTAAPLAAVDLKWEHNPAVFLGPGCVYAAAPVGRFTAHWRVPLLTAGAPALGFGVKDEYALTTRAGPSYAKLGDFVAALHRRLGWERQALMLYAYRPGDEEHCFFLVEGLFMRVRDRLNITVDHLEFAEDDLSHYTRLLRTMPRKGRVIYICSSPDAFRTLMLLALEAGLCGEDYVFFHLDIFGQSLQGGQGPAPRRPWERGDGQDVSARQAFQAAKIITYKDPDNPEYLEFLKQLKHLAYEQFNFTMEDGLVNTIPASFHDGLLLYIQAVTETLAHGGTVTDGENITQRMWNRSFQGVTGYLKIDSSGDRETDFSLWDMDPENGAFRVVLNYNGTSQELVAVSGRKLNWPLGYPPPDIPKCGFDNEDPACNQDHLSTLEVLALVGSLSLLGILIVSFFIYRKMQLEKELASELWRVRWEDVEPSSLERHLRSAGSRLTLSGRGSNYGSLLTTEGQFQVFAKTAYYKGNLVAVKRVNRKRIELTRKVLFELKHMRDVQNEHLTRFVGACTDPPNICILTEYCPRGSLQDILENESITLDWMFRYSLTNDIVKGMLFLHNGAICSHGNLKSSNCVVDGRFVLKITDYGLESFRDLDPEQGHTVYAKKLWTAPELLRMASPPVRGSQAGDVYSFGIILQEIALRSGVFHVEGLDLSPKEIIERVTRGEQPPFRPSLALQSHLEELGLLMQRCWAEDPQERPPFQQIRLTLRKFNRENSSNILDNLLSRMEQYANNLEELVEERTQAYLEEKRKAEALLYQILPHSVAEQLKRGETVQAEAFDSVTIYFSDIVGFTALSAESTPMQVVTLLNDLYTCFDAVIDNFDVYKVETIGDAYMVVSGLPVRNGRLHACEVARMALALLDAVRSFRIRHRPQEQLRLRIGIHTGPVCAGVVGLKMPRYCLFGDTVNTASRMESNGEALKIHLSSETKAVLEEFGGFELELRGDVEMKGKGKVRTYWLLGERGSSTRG
# [4] = qHTS for Inhibitors of Plasmodium falciparum (GB4) proliferation (AID 504315); further: nearly all actives have a fitted effect of over 50% in size; further: potency means the concentration at half of the fitted maximal effect
# Method in brief: as §1
# [5] = qHTS for Inhibitors of Plasmodium falciparum (7G8) proliferation (AID 504316); further: nearly all actives have a fitted effect of over 65% in size; further: potency means the concentration at half of the fitted maximal effect
# Method in brief: as §1
# [6] = qHTS for Inhibitors of Plasmodium falciparum (HB3) proliferation (AID 504318); further: nearly all actives have a fitted effect of over 60% in size; further: potency means the concentration at half of the fitted maximal effect
# Method in brief: as §1
SMILES,Potency [1],Potency [2],Potency [3],Potency [4],Potency [5],Potency [6]
COc1ccc2c(c1)[C@@H](NC(=O)C(F)(F)F)C1CCCCC21c1ccccc1 (stereo partly drawn),inactive,inactive,inactive,–,–,–
Cc1cc2c(c(=O)n1Cc1ccccc1)[C@H]1O[C@](CCCCN3C(=O)c4ccccc4C3=O)(Cc3ccccc31)O2,–,1.35 µM (active),inactive,1.9 µM (active),1.69 µM (active),1.69 µM (active)
COC(=O)[C@@H]1CC[C@H](C)[C@@H](c2ccc(C)cc2)N1C(=O)c1ccc(C=NO[C@@H](C)c2cn([C@H](CO)Cc3ccccc3)nn2)cc1,–,–,inactive,inactive,–,–
C=CCN=C1NC(CCc2ccccc2)C(C(=O)OC)=C(C)N1CC (stereo not drawn),–,–,inactive,inactive,inactive,inactive
CCN1C(=NCc2cccc(C(F)(F)F)c2)NC(c2cccc(F)c2)C(C(=O)OC)=C1C (stereo not drawn),–,–,inactive,0.757 µM (active),–,–
CCCCc1nc2c(c3c1C[C@H](C)OC3)CN(S(=O)(=O)c1ccccc1C(=O)OC)CC2,–,–,inactive,inactive,inactive,–
C=CC[C@@H]1C=C[C@H](ON=C(C)CCN2CCCc3nc(C)c(C)cc32)[C@H](CO)O1,–,–,inactive,1.9 µM (active),0.0757 µM (active),2.51 µM (active)
Cc1cc(O)cc(O)c1C(=O)OC1(C)C(=O)C=C2C=C(C=CCO)OC=C2C1=O (stereo not drawn),–,inactive,inactive,inactive,inactive,inactive
CCN(CC)CCCN=C1NC(c2cccc(F)c2)C(C(=O)OC)=C(C)N1Cc1ccccc1 (stereo not drawn),–,–,inactive,inactive,–,–
CC(C)CON=C1C[C@@H](O)[C@@H](O)[C@@H]2[C@H]3C(=O)N(C[C@@H]4CCCO4)C(=O)[C@@H]3CC[C@H]12,–,–,inactive,inactive,inactive,inactive
C#CCCOC(=O)N1C2=NC(C(=O)OC)=C(C(=O)OC)[C@@H]3N(C)c4ccccc4[C@]23C[C@H]1C(=O)OC,–,–,inactive,inactive,inactive,inactive
COC(=O)C1=C(C)N(Cc2ccccc2)C(=NCC2CC2)NC1c1ccccc1 (stereo not drawn),–,–,inactive,1.69 µM (active),–,–
CCN1C(=NCc2ccccc2)N[C@@H](c2ccccc2)[C@H](C(=O)OC)[C@H]1C,–,–,inactive,inactive,inactive,inactive
COC(=O)N[C@@H](C=Cc1ccccc1)C(C(=O)OC)=C(C)NCc1ccccc1,–,–,inactive,1.69 µM (active),–,–
COc1ccc([C@]23Cc4ccccc4[C@H](O2)c2c(c4ccc(OC)cc4oc2=O)O3)cc1,–,–,inactive,1.9 µM (active),1.69 µM (active),–
C[C@@H](c1ccccc1)N1C(=O)[C@@H]2[C@H]3[C@H](O)[C@H](O)CC(=NOC[C@@H](O)COCc4ccco4)[C@H]3CC[C@H]2C1=O,–,–,inactive,inactive,–,–
COc1ccc2c3c(c(=O)oc2c1)[C@H]1O[C@](c2ccsc2)(Cc2ccccc21)O3,–,–,inactive,1.69 µM (active),–,–
